These results are taken from ChEMBL document CHEMBL2218924, “A broad activity screen in support of a chemogenomic map for kinase signalling research and drug discovery” (Biochem J, 2013).

In experiment [1] the target is T1, CDK9/cyclin T1 (Homo sapiens) (UniProt O60563+P50750). The settings on record: at 1 µM.
Experiment [2] concerns the target T1, CDK9/cyclin T1 (Homo sapiens). The settings on record: at 10 µM.
For experiment [3], the target named is T2, Serine/threonine-protein kinase Chk1 (Homo sapiens) (UniProt O14757).
T2 sequence (whole entry): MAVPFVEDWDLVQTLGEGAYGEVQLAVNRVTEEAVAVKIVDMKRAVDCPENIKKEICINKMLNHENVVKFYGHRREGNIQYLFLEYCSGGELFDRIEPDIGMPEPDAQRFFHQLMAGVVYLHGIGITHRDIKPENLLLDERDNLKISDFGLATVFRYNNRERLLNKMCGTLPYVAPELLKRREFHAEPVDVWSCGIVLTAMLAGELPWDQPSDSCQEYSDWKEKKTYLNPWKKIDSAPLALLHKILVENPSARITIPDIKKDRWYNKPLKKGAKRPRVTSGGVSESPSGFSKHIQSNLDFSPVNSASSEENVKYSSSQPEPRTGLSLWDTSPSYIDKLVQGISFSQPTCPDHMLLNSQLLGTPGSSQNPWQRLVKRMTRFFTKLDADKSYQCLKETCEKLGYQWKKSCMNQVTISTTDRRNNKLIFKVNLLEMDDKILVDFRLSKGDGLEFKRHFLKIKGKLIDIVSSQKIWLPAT
The settings on record: at 1 µM.

The target of experiment [4] is T2, Serine/threonine-protein kinase Chk1 (Homo sapiens). Conditions: at 10 µM.
The target in experiment [5] is Serine/threonine-protein kinase Chk2 (Homo sapiens) (UniProt O96017). The settings on record: at 1 µM.
Serine/threonine-protein kinase Chk2 (Homo sapiens), sequence (O96017 whole entry): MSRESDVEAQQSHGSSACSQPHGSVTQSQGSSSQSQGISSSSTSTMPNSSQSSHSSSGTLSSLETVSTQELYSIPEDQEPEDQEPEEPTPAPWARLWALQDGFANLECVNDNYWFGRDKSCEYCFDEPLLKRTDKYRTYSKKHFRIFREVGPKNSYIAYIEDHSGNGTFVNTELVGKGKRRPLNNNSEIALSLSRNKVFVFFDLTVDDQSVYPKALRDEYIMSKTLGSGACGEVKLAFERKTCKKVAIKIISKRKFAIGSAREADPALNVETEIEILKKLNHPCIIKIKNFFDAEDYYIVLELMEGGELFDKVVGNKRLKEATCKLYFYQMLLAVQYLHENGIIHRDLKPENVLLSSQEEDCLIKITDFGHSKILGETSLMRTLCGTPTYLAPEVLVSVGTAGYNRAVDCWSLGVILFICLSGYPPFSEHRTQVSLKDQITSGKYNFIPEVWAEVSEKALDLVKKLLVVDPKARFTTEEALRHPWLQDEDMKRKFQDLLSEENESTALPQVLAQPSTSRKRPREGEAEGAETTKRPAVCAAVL
Experiment [6] shares this target. Conditions: at 10 µM.
Experiment [7] has as its target Casein kinase I isoform gamma-1 (Homo sapiens) (UniProt Q9HCP0). Conditions: at 1 µM.
Experiment [8] has the same target. The settings on record: at 10 µM.
For experiment [9], the target named is Casein kinase I isoform delta (Homo sapiens) (UniProt P48730). Conditions: at 1 µM.
Casein kinase I isoform delta (Homo sapiens), sequence (P48730 whole entry, looked up, canonical isoform): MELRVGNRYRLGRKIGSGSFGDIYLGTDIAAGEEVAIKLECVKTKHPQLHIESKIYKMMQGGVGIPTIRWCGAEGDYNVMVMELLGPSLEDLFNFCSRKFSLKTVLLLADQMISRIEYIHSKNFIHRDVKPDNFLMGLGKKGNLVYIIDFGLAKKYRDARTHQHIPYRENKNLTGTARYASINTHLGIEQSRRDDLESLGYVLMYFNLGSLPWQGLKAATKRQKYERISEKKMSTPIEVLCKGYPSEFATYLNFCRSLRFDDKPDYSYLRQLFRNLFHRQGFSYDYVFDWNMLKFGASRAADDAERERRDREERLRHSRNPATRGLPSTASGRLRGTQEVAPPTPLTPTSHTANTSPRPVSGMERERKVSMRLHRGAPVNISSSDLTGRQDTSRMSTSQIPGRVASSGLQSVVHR
Experiment [10] has the same target. The settings on record: at 10 µM.
Experiment [11] concerns the target T3, Casein kinase II (Homo sapiens) (UniProt P67870+P68400+P19784). The settings on record: at 1 µM.
Experiment [12] has as its target T3, Casein kinase II (Homo sapiens). Conditions: at 10 µM.
Experiment [13] concerns the target Casein kinase II subunit alpha' (Homo sapiens) (UniProt P19784). Conditions: at 1 µM.
Experiment [14] has the same target. Conditions: at 10 µM.
Experiment [15] addresses Dual specificity protein kinase CLK2 (Homo sapiens) (UniProt P49760). Conditions: at 1 µM.
Experiment [16] has the same target. The settings on record: at 10 µM.
Experiment [17] addresses Dual specificity protein kinase CLK3 (Homo sapiens) (UniProt P49761). The settings on record: at 1 µM.
The target is the same in experiment [18]. Conditions: at 10 µM.
Experiment [19] concerns the target Tyrosine-protein kinase CSK (Homo sapiens) (UniProt P41240). Conditions: at 1 µM.
Experiment [20] has the same target. Conditions: at 10 µM.

Dual specificity protein kinase CLK2 (Homo sapiens), sequence (P49760 whole entry, looked up): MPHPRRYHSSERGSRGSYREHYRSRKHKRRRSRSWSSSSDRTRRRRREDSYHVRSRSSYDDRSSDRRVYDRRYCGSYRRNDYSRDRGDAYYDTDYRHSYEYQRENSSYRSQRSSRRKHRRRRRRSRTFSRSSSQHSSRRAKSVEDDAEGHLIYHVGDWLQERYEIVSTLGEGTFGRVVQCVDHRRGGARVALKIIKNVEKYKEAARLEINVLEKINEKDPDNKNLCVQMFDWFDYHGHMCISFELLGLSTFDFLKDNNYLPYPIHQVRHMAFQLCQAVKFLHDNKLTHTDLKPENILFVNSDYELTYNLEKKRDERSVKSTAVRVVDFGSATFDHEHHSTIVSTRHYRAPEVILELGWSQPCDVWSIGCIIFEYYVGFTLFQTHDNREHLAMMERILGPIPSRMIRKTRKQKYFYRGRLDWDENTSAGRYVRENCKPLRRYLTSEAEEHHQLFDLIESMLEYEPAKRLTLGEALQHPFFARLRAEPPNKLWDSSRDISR
Casein kinase I isoform gamma-1 (Homo sapiens), sequence (Q9HCP0 whole entry, looked up, canonical isoform): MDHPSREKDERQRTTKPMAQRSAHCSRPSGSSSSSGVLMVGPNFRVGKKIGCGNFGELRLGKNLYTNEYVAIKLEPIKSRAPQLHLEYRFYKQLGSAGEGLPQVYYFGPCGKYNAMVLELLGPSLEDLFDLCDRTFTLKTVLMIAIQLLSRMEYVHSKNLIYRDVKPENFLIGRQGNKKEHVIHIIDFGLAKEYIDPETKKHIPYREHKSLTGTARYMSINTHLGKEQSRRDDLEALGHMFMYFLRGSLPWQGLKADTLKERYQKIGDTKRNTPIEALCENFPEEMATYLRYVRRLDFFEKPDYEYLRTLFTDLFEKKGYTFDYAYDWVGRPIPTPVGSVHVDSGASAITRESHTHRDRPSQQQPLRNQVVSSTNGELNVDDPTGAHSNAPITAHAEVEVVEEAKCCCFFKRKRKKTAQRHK
Dual specificity protein kinase CLK3 (Homo sapiens), sequence (P49761 whole entry, looked up): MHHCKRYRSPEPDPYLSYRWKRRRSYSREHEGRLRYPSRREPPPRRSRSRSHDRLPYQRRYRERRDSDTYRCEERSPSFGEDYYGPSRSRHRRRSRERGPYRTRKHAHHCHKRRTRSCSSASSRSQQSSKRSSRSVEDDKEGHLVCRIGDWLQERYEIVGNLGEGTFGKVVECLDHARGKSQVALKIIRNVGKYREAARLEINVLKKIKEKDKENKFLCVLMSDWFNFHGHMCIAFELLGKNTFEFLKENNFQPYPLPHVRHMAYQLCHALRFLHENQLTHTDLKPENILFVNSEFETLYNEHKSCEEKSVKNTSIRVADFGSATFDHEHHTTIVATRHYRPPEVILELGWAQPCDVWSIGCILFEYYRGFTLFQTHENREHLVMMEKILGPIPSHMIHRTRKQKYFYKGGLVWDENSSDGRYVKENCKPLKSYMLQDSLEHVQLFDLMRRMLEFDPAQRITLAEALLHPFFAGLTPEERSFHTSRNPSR
Tyrosine-protein kinase CSK (Homo sapiens), sequence (P41240 2-450 limits assumed): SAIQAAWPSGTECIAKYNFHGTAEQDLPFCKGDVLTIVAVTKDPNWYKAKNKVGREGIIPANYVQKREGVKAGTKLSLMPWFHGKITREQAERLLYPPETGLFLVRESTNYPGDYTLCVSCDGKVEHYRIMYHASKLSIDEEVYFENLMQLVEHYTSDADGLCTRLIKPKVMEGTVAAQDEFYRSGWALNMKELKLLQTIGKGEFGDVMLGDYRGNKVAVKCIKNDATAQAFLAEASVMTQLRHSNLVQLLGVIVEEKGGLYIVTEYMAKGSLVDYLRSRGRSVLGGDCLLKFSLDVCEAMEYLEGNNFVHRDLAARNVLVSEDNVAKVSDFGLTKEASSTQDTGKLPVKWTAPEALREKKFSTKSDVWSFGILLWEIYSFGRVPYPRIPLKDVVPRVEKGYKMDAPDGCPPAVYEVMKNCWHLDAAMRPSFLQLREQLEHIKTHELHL
Casein kinase II subunit alpha' (Homo sapiens), sequence (P19784 whole entry, looked up): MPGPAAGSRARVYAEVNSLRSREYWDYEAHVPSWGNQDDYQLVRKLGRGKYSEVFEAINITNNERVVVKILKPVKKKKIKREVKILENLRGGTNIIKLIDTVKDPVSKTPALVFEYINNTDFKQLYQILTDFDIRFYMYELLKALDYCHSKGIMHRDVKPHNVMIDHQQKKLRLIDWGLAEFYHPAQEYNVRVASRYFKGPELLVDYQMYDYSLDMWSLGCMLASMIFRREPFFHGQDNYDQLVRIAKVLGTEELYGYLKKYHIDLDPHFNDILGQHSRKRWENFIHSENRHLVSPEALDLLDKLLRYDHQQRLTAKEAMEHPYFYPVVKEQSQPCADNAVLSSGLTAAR
T3 sequence (P19784 whole entry, looked up): as above
T3 sequence (P67870 whole entry, looked up): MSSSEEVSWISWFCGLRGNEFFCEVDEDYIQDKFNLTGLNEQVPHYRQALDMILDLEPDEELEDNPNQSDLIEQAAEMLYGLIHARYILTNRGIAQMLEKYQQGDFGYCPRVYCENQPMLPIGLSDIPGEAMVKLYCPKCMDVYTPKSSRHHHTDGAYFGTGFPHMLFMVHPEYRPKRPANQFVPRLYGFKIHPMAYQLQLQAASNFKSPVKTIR
T3 sequence (P68400 whole entry, looked up): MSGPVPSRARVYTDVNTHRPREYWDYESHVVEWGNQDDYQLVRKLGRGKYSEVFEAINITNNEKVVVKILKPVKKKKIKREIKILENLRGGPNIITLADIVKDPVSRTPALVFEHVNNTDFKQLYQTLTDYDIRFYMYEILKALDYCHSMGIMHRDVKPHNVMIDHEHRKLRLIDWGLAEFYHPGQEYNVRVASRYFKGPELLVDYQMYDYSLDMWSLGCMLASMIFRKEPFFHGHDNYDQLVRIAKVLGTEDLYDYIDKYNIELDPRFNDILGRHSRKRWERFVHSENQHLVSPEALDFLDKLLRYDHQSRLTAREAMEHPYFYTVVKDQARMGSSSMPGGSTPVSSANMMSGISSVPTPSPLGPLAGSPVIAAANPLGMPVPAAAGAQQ

As for `N#CCCc1ccc2c(c1)-c1[nH]c3ccc([N+](=O)[O-])cc3c1CC(=O)N2`, the residual activity was determined as 1% in [1]; 0% in experiment [2]; 39% in [3]; 16% in [4]; 4% in experiment [5]; 0% in [6].
Consider `COc1cc2ncnc(Nc3ccc(Oc4ccccc4)cc3)c2cc1OC`, for which the residual activity stood at 99% in [1]; 93% in experiment [2]; 76% in experiment [3]; 88% in experiment [4]; 24% in [5]; 8% in experiment [6]. The residual activity in experiment [7] turned out to be 93%; in [8], 89%; in [9], 83%; in experiment [10], 101%; in [11], 93%; in [12] it was 100%. Moreover, the residual activity in experiment [13] is 114%; in [14], 108%; in experiment [15], 108%; in [16], 106%; in experiment [17], 82%; in experiment [18], 99%. Moreover, the residual activity in experiment [19] was determined as 12%; in experiment [20] it was 3%.
As to `O=C1Nc2ccccc2/C1=C1/Nc2ccccc2/C1=N\OCCC(O)CO` (centres undefined), the residual activity in [1] is 12%; in experiment [2], 7%; in experiment [3] it was 68%; in experiment [4], 33%; in experiment [5], 26%; in experiment [6], 3%. Besides, the residual activity turned out to be 102% in experiment [7]; 55% in [8]; 35% in [9]; 9% in [10]; 73% in experiment [11]; 22% in [12]. In addition, the residual activity in experiment [13] worked out at 46%; in experiment [14] it was 3%; in [15], 2%; in [16], 4%; in [17], 58%; in experiment [18] it was 25%.
As to `Nc1ccc2ncnc(NCCc3ccc(Oc4ccccc4)cc3)c2c1`, the residual activity is 94% in experiment [1]; 107% in experiment [2]; 94% in [3]; 72% in experiment [4]; 52% in experiment [5]; 17% in [6]. For the same compound, the residual activity in experiment [7] is 87%; in [8], 82%; in experiment [9], 77%; in [10], 53%; in experiment [11] it was 100%; in experiment [12], 101%. The residual activity in experiment [13] is 109%; in experiment [14] it was 100%; in experiment [15] it was 87%; in experiment [16] it was 69%; in experiment [17] it was 94%; in [18] it was 92%. Further, the residual activity came to 118% in experiment [19] and 91% in [20].
As to `CNc1cc2c(Nc3cccc(Br)c3)ncnc2cn1`, the residual activity in experiment [1] came out at 86%; in [2], 86%; in [3], 88%; in experiment [4], 77%; in [5], 97%; in [6], 56%. Also, the residual activity in experiment [7] came to 101%; in experiment [8] it was 69%; in [9], 111%; in experiment [10] it was 90%; in experiment [11], 90%; in experiment [12] it was 89%. Moreover, the residual activity amounted to 118% in [13]; 96% in [14]; 113% in experiment [15]; 98% in experiment [16]; 95% in [17]; 33% in experiment [18]. The residual activity in experiment [19] is 109%; in experiment [20], 92%.
Regarding `COc1ccc(C(=O)Nc2sc3c(c2C(N)=O)CCCC3)cc1OC`, the residual activity amounted to 96% in [1]; 97% in [2]; 81% in experiment [3]; 104% in [4]; 77% in experiment [5]; 98% in [6]. Besides, the residual activity in experiment [7] turned out to be 84%; in experiment [8], 103%; in experiment [9] it was 89%; in [10], 96%; in experiment [11], 95%; in experiment [12], 115%. Besides, the residual activity in experiment [13] turned out to be 126%; in experiment [14], 91%; in experiment [15], 90%; in experiment [16], 82%; in experiment [17], 50%; in [18], 52%. Also, the residual activity in [19] is 101%; in [20], 99%.
As for `O=C(O)c1ccc2c3c1cccc3c(=O)n1c3ccccc3nc21`, the residual activity came to 75% in [1]; 30% in experiment [2]; 99% in experiment [3]; 94% in experiment [4]; 86% in experiment [5]; 38% in experiment [6]. Also, the residual activity in [7] is 99%; in [8], 65%; in [9] it was 87%; in [10], 58%; in experiment [11] it was 22%; in experiment [12], -4%. Moreover, the residual activity in [13] was found to be 18%; in experiment [14], 4%; in [15] it was 77%; in [16], 27%; in [17], 77%; in experiment [18], 32%. The figures for the residual activity in [19] and in experiment [20] were 102% and 88%, respectively.
For `CCOc1cc2ncnc(Nc3cccc(Br)c3)c2cc1OCC`, the residual activity in experiment [1] is 94%; in experiment [2], 82%; in experiment [3] it was 85%; in experiment [4] it was 82%; in experiment [5], 91%; in experiment [6], 47%. Besides, the residual activity in experiment [7] was 91%; in [8], 87%; in [9] it was 84%; in [10] it was 51%; in experiment [11] it was 89%; in experiment [12], 104%. In addition, the residual activity in [13] came to 113%; in experiment [14], 95%; in [15] it was 102%; in experiment [16], 68%; in experiment [17] it was 92%; in [18] it was 59%. For the same compound, the residual activity in experiment [19] stood at 95%; in [20], 66%.
`Cc1nc(-c2ccccc2)c(-c2ccncc2)o1`: the residual activity was 111% in experiment [1]; 98% in experiment [2]; 102% in experiment [3]; 98% in experiment [4]; 91% in experiment [5]; 72% in experiment [6]. Also, the residual activity worked out at 111% in [7]; 82% in experiment [8]; 44% in experiment [9]; 8% in experiment [10]; 103% in [11]; 98% in [12]. The residual activity was 102% in experiment [13]; 92% in [14]; 114% in [15]; 96% in experiment [16]; 82% in [17]; 84% in experiment [18]. In addition, the residual activity in experiment [19] turned out to be 108%; in [20] it was 104%.
As for `O=C1NC(=O)/C(=C\c2ccc3nccnc3c2)S1`, the residual activity was determined as 60% in experiment [1]; 14% in experiment [2]; 85% in experiment [3]; 91% in [4]; 78% in experiment [5]; 33% in experiment [6]. The residual activity is 92% in experiment [7]; 44% in experiment [8]; 88% in experiment [9]; 46% in [10]; -13% in [11]; -12% in [12]. The residual activity in experiment [13] was -12%; in [14] it was -5%; in experiment [15], 43%; in experiment [16], 6%; in experiment [17], 19%; in experiment [18], -1%. Moreover, the residual activity in experiment [19] is 102%; in experiment [20], 99%.
As for `CC(C)n1cnc2/c(=N/c3cccc(Cl)c3)nc(NCCO)[nH]c21`, the residual activity in [1] was found to be 63%; in experiment [2], 24%; in experiment [3] it was 38%; in [4], 25%; in experiment [5], 64%; in experiment [6], 21%. The residual activity in experiment [7] turned out to be 8%; in [8], 0%; in experiment [9] it was 37%; in experiment [10], 7%; in experiment [11], 89%; in experiment [12], 86%. The residual activity in [13] is 108%; in experiment [14], 103%; in experiment [15], 19%; in experiment [16], 6%; in experiment [17], 55%; in experiment [18], 12%. Besides, the values for the residual activity in experiment [19] and in experiment [20] were 101% and 88%, respectively.
In the case of `O=C1NC(=O)/C(=C/c2ccc3c(c2)OC(F)(F)O3)S1`, the residual activity in experiment [1] came out at 94%; in [2], 77%; in experiment [3], 94%; in [4] it was 88%; in experiment [5], 93%; in [6], 85%. The residual activity in experiment [7] came to 95%; in experiment [8] it was 94%; in experiment [9], 80%; in experiment [10], 65%; in experiment [11], 32%; in experiment [12] it was 2%. Also, the residual activity in experiment [13] turned out to be 52%; in experiment [14], 0%; in experiment [15] it was 116%; in [16] it was 75%; in experiment [17] it was 91%; in [18] it was 94%. In addition, the residual activity in experiment [19] was determined as 121%; in [20], 117%.
On to `CC#CC(=O)Nc1cc2c(Nc3ccc(F)c(Cl)c3)ncnc2cn1`, for which the residual activity in experiment [1] turned out to be 97%; in experiment [2], 96%; in experiment [3], 89%; in experiment [4], 98%; in experiment [5], 99%; in experiment [6], 108%. The residual activity in experiment [7] was 89%; in experiment [8] it was 95%; in experiment [9] it was 93%; in experiment [10], 106%; in experiment [11], 78%; in experiment [12], 114%. Besides, the residual activity in [13] amounted to 120%; in experiment [14] it was 86%; in experiment [15], 103%; in experiment [16] it was 88%; in experiment [17] it was 83%; in experiment [18], 125%. Also, the residual activity in experiment [19] turned out to be 103%; in experiment [20] it was 99%.
Take `Cc1ccc(S(=O)(=O)/C=C/C#N)cc1`: the residual activity in experiment [1] came to 102%; in experiment [2], 87%; in experiment [3] it was 99%; in experiment [4] it was 89%; in [5], 85%; in [6] it was 78%. In addition, the residual activity in experiment [7] is 80%; in [8] it was 83%; in experiment [9] it was 96%; in experiment [10] it was 89%; in experiment [11], 116%; in experiment [12], 98%. Moreover, the residual activity turned out to be 114% in experiment [13]; 103% in experiment [14]; 110% in experiment [15]; 112% in experiment [16]; 96% in experiment [17]; 96% in experiment [18]. In addition, the residual activity in experiment [19] was determined as 116%; in [20], 105%.
